Holding throughout (test): yeast three-hybrid, YBZ-1, SC-Leu-His + 0.5 mM 3-AT, 4 days
Details in all cases: tags: N-Gal4 AD-HA kept; label: inside an RPR1-promoter hybrid RNA with tandem MS2 sites; ssRNA

One assay deals with PUM1 PUF domain R7-TIV (Homo sapiens, UniProt Q14671 828-1176, S1079T;N1080I;E1083V). The procedure, abridged:
(§1)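 The interaction score is the log change in variant frequency from input to selection. Scores were computed in log2 with a pseudocount of 1 for absent variants, using Illumina sequencing of PCR-amplified repeat regions. The input came from four days on SC-Leu and the selection from four days on SC-Leu-His + 0.5 mM 3-AT. The cells were strain YBZ-1 (LexA–MS2 coat fusion, HIS3 reporter) co-expressing Pumilio-1 PUF domain libraries and matching RNA elements from a centromeric plasmid.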

For another assay, the target named is PUM1 PUF domain R5-RHN (Homo sapiens, UniProt Q14671 828-1176, C1007R;R1008H;Q1011N). The procedure, abridged: as §1
Another assay has as its target PUM1 PUF domain R5-PRS (Homo sapiens, UniProt Q14671 828-1176, C1007P;Q1011S). In a few lines:
as §1

For another assay, the target named is PUM1 PUF domain R5-KWA (Homo sapiens, UniProt Q14671 828-1176, C1007K;R1008W;Q1011A). The procedure, abridged:
as §1

A further assay has as its target PUM1 PUF domain R5-MYC (Homo sapiens, UniProt Q14671 828-1176, C1007M;R1008Y;Q1011C). In a few lines: as §1
A further assay addresses PUM1 PUF domain R3-RCS (Homo sapiens, UniProt Q14671 828-1176, C935R;R936C;Q939S). In a few lines:
as §1

A further assay has as its target PUM1 PUF domain R3-SNR (Homo sapiens, UniProt Q14671 828-1176, C935S;R936N;Q939R). In a few lines: as §1
The target of the next assay is T1, PUM1 PUF domain R6-QRS (Homo sapiens, UniProt Q14671 828-1176, N1043Q;Y1044R;Q1047S).
T1 sequence: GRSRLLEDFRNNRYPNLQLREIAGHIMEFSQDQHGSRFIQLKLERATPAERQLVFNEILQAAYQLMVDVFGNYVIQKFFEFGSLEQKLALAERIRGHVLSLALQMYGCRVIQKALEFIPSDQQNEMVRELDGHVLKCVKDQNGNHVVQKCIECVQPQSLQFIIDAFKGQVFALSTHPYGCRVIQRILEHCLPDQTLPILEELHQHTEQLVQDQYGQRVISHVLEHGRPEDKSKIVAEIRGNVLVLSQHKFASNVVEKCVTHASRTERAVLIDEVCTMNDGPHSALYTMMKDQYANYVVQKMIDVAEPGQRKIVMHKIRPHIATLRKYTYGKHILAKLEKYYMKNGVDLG
In a few lines:
as §1

The target of another assay is PUM1 PUF domain R3-IFT (Homo sapiens, UniProt Q14671 828-1176, C935I;R936F;Q939T). The procedure, abridged: as §1
The target of a further assay is PUM1 PUF domain R5-KYS (Homo sapiens, UniProt Q14671 828-1176, C1007K;R1008Y;Q1011S). The procedure, abridged: as §1
In another assay the target is PUM1 PUF domain R8-EWK (Homo sapiens, UniProt Q14671 828-1176, N1122E;Y1123W;Q1126K). In a few lines: as §1
A further assay addresses PUM1 PUF domain R8-KYK (Homo sapiens, UniProt Q14671 828-1176, N1122K;Q1126K). In a few lines:
as §1

The next assay has as its target PUM1 PUF domain R8-GHR (Homo sapiens, UniProt Q14671 828-1176, N1122G;Y1123H;Q1126R). The procedure, abridged: as §1
A further assay deals with PUM1 PUF domain R8-RYW (Homo sapiens, UniProt Q14671 828-1176, N1122R;Q1126W). In a few lines:
as §1

The target in the next assay is PUM1 PUF domain R5-KYC (Homo sapiens, UniProt Q14671 828-1176, C1007K;R1008Y;Q1011C). In a few lines:
as §1

The target of a further assay is PUM1 PUF domain R1-QTR (Homo sapiens, UniProt Q14671 828-1176, S863Q;R864T;Q867R). In a few lines: as §1
For another assay, the target named is PUM1 PUF domain R7-ENR (Homo sapiens, UniProt Q14671 828-1176, S1079E;E1083R). The procedure, abridged: as §1
The next assay has as its target PUM1 PUF domain R1-KLC (Homo sapiens, UniProt Q14671 828-1176, S863K;R864L;Q867C). The procedure, abridged:
as §1

Consider “GGCUAGAACUAGUGGAUCCCCCGGCGCCCGGCGGCUCGAGCCCGGGUAAGUUUAAAUAGUCUGCAUGCCGCCGGGCGCCAUGCCUGCAGGUCGACUCUAGAAAACAUG”, for which the binding signal with PUM1 PUF domain R7-TIV was 2.5 log2 enrichment (interaction score).
With “GGCUAGAACUAGUGGAUCCCCCGGCGCCCGGCGGCUCGAGCCCGGGUAAGUGUGAAUAGUCUGCAUGCCGCCGGGCGCCAUGCCUGCAGGUCGACUCUAGAAAACAUG”, the binding signal was 4.79 log2 enrichment (interaction score) with PUM1 PUF domain R5-RHN, 1.55 log2 enrichment (interaction score) in the assay with PUM1 PUF domain R5-PRS, 2.43 log2 enrichment (interaction score) with PUM1 PUF domain R5-KWA and 4.74 log2 enrichment (interaction score) with PUM1 PUF domain R5-MYC.
In the case of “GGCUAGAACUAGUGGAUCCCCCGGCGCCCGGCGGCUCGAGCCCGGGUAAGUGUAAGUAGUCUGCAUGCCGCCGGGCGCCAUGCCUGCAGGUCGACUCUAGAAAACAUG”, the binding signal with PUM1 PUF domain R3-RCS is 4.81 log2 enrichment (interaction score); in the assay with PUM1 PUF domain R3-SNR, 0.8 log2 enrichment (interaction score).
As to “GGCUAGAACUAGUGGAUCCCCCGGCGCCCGGCGGCUCGAGCCCGGGUAAGUGUAAAUAGUCUGCAUGCCGCCGGGCGCCAUGCCUGCAGGUCGACUCUAGAAAACAUG”, the binding signal in the assay with PUM1 PUF domain R6-QRS was 4.63 log2 enrichment (interaction score); in the assay with PUM1 PUF domain R3-IFT, 4.66 log2 enrichment (interaction score); in the assay with PUM1 PUF domain R5-KYS, 2.35 log2 enrichment (interaction score); in the assay with PUM1 PUF domain R8-EWK, 3.5 log2 enrichment (interaction score); in the assay with PUM1 PUF domain R8-KYK it was 2.92 log2 enrichment (interaction score); with PUM1 PUF domain R5-PRS, 4.36 log2 enrichment (interaction score). Besides, the figures for the binding signal in the assay with PUM1 PUF domain R8-GHR, with PUM1 PUF domain R8-RYW and with PUM1 PUF domain R5-KYC were 1.48 log2 enrichment (interaction score), 4.31 log2 enrichment (interaction score) and 5.13 log2 enrichment (interaction score), respectively.
As for “GGCUAGAACUAGUGGAUCCCCCGGCGCCCGGCGGCUCGAGCCCGGGUAAGUGUAAAUCGUCUGCAUGCCGCCGGGCGCCAUGCCUGCAGGUCGACUCUAGAAAACAUG”, in the assay with PUM1 PUF domain R1-QTR, the binding signal is 2.41 log2 enrichment (interaction score).
Turning to “GGCUAGAACUAGUGGAUCCCCCGGCGCCCGGCGGCUCGAGCCCGGGUAAGUGUCAAUAGUCUGCAUGCCGCCGGGCGCCAUGCCUGCAGGUCGACUCUAGAAAACAUG”, the binding signal with PUM1 PUF domain R5-KYS is 3.71 log2 enrichment (interaction score).
With “GGCUAGAACUAGUGGAUCCCCCGGCGCCCGGCGGCUCGAGCCCGGGUAAGCGUAAAUAGUCUGCAUGCCGCCGGGCGCCAUGCCUGCAGGUCGACUCUAGAAAACAUG”, the binding signal with PUM1 PUF domain R8-KYK was 3.86 log2 enrichment (interaction score); with PUM1 PUF domain R8-GHR, 3.27 log2 enrichment (interaction score); in the assay with PUM1 PUF domain R8-RYW it was 5.69 log2 enrichment (interaction score).
For the sequence “GGCUAGAACUAGUGGAUCCCCCGGCGCCCGGCGGCUCGAGCCCGGGUAAGUCUAAAUAGUCUGCAUGCCGCCGGGCGCCAUGCCUGCAGGUCGACUCUAGAAAACAUG”, the binding signal with PUM1 PUF domain R7-ENR was 3.14 log2 enrichment (interaction score).
Consider “GGCUAGAACUAGUGGAUCCCCCGGCGCCCGGCGGCUCGAGCCCGGGUAAGUGUAAAUUGUCUGCAUGCCGCCGGGCGCCAUGCCUGCAGGUCGACUCUAGAAAACAUG”, for which, in the assay with PUM1 PUF domain R1-KLC, the binding signal is 5.07 log2 enrichment (interaction score).
As for “GGCUAGAACUAGUGGAUCCCCCGGCGCCCGGCGGCUCGAGCCCGGGUAAGUGUAAUUAGUCUGCAUGCCGCCGGGCGCCAUGCCUGCAGGUCGACUCUAGAAAACAUG”, the binding signal in the assay with PUM1 PUF domain R3-SNR is 3.93 log2 enrichment (interaction score).
Regarding “GGCUAGAACUAGUGGAUCCCCCGGCGCCCGGCGGCUCGAGCCCGGGUAAGUGUUAAUAGUCUGCAUGCCGCCGGGCGCCAUGCCUGCAGGUCGACUCUAGAAAACAUG”, the binding signal is 2.86 log2 enrichment (interaction score) with PUM1 PUF domain R5-MYC and 5.51 log2 enrichment (interaction score) in the assay with PUM1 PUF domain R5-KYC.
